Holding throughout (assay): DAPPL (digital affinity profiling via proximity ligation, sequencing); 10 mM Tris-HCl pH 7.5, 50 mM NaCl, 1 mM DTT, 4% glycerol, room temperature, 30 min; GST-TFs on glutathione beads, 16-mer random dsDNA library, 0.1% formaldehyde crosslink after washing; high values mean tight binding
What all share (details): protein: recombinant; tags: N-terminal GST; dsDNA, one strand shown

One experiment has as its target T1, ELK1 (Homo sapiens, UniProt P19419 1-428).
T1 sequence: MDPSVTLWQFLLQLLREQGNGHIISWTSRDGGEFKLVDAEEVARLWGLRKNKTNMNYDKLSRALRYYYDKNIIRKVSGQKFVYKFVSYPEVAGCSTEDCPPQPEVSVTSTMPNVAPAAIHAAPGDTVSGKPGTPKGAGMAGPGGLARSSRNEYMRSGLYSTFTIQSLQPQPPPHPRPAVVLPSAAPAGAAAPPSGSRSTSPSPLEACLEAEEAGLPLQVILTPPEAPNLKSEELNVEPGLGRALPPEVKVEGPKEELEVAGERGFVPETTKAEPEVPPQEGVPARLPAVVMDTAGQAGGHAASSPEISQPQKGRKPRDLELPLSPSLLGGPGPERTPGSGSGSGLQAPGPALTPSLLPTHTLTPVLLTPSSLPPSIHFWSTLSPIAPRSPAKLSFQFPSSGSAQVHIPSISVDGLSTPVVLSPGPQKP
Put shortly:
(§1)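 Sequencing on an Illumina NextSeq500 followed washing, crosslinking with 0.1% formaldehyde, proximity ligation (BsaI/T4 ligase, 1 h, 37 °C) and PCR amplification of pools that had been incubated for 30 min at room temperature with 200 nmole of a random double-stranded 16-mer DNA library in Tris/NaCl/DTT/glycerol buffer. Each pool held DNA-barcoded human transcription factors, expressed in yeast as GST fusions and captured on glutathione beads, plus a tag-only sample. Binding signal is a hexamer's read frequency for a factor divided by its frequency in the tag-only sample.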

In another experiment the target is T2, ERG (Homo sapiens, UniProt P11308 1-479).
T2 sequence: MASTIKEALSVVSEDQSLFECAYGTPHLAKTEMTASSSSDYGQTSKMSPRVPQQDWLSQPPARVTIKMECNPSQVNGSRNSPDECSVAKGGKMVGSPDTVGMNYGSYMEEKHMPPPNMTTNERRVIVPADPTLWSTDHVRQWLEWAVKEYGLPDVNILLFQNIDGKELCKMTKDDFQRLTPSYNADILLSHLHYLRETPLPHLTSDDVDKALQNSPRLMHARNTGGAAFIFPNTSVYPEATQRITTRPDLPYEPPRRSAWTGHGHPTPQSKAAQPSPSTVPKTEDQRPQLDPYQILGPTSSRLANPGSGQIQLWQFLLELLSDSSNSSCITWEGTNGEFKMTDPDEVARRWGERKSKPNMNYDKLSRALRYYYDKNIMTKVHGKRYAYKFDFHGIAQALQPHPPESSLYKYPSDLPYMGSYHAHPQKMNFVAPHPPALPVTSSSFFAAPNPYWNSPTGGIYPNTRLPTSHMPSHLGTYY
The essentials:
as §1

In the next experiment the target is ELF1 (Homo sapiens, UniProt P32519 1-619). The essentials: as §1
For another experiment, the target named is T3, EHF (Homo sapiens, UniProt Q9NZC4 1-300).
T3 sequence: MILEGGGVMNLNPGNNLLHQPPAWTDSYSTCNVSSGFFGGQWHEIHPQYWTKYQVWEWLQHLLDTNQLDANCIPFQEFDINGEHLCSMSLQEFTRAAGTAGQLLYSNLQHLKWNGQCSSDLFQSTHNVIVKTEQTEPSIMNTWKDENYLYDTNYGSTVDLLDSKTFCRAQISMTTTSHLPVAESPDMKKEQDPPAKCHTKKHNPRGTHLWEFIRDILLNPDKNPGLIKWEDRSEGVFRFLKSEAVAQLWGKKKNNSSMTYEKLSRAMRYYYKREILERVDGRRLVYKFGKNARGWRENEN
Put shortly: as §1

A further experiment has as its target T4, SPIC (Homo sapiens, UniProt Q8N5J4 1-248).
T4 sequence: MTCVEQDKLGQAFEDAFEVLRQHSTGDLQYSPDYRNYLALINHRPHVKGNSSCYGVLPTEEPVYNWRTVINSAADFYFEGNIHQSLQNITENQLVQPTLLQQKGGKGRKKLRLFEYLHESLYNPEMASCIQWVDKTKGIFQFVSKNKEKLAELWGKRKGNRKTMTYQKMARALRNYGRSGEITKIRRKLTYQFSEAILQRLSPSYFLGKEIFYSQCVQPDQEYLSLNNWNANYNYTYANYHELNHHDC
Put shortly: as §1

A further experiment addresses ELF4 (Homo sapiens, UniProt Q99607 1-663). Put shortly:
as §1

Another experiment concerns the target T5, ELK4 (Homo sapiens, UniProt P28324-2 1-405).
T5 sequence: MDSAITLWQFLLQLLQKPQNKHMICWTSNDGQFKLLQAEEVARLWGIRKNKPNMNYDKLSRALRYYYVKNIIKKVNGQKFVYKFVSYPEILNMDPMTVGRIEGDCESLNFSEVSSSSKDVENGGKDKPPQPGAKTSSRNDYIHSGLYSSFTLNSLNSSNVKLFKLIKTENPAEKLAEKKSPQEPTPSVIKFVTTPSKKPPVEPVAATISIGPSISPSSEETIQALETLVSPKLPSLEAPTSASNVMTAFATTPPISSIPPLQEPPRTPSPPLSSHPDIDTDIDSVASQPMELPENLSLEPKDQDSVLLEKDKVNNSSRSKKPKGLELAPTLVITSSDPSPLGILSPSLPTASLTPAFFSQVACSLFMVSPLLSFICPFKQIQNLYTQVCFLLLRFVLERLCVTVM
Put shortly: as §1

Another experiment addresses T6, ELF3 (Homo sapiens, UniProt P78545 1-371).
T6 sequence: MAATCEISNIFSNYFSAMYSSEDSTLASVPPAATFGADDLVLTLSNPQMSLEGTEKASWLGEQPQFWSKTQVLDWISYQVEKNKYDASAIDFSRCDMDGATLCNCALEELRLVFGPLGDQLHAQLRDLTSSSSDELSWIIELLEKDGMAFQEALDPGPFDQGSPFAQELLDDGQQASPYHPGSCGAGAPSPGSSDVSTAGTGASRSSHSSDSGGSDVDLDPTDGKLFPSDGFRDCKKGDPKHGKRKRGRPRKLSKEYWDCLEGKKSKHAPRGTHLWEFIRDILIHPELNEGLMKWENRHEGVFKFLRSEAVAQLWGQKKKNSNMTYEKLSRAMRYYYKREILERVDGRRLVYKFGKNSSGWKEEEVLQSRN
The essentials:
as §1

A further experiment addresses ETV1 (Homo sapiens, UniProt P50549 1-477). Put shortly: as §1
The target of the next experiment is T7, ETV3L (Homo sapiens, UniProt Q6ZN32 1-361).
T7 sequence: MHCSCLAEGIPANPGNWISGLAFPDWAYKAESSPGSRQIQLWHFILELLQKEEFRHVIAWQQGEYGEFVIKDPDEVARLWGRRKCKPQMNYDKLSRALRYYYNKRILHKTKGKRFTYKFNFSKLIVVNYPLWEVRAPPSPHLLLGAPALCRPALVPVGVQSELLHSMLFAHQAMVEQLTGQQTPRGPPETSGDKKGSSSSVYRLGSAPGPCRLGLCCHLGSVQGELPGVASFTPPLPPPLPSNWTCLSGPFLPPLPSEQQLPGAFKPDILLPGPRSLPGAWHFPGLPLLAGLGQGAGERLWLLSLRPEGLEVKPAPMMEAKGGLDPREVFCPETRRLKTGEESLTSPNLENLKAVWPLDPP
The essentials:
as §1

A further experiment addresses T8, ETS2 (Homo sapiens, UniProt P15036 1-469).
T8 sequence: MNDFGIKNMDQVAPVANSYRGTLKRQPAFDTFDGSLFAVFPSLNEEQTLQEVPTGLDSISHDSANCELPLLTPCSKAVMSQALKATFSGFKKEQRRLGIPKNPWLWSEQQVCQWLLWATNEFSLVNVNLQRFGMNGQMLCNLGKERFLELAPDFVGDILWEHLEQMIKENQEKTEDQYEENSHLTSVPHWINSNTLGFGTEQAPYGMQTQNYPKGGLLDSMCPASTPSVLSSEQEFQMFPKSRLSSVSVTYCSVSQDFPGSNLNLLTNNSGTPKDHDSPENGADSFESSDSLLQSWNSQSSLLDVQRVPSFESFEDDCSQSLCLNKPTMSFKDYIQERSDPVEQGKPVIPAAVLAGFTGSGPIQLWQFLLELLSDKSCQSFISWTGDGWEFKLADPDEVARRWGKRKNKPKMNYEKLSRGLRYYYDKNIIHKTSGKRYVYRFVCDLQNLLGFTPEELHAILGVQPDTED
Put shortly: as §1

In a further experiment the target is T9, ETV3 (Homo sapiens, UniProt P41162-2 1-143).
T9 sequence: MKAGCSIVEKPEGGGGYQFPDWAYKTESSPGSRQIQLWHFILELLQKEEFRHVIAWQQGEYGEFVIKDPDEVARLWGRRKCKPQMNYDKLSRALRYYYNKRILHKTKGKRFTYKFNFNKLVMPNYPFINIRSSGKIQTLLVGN
Put shortly:
as §1

The target of a further experiment is ETV6 (Homo sapiens, UniProt P41212 1-452). Put shortly: as §1
Sequence of ETV6 (P41212 whole entry): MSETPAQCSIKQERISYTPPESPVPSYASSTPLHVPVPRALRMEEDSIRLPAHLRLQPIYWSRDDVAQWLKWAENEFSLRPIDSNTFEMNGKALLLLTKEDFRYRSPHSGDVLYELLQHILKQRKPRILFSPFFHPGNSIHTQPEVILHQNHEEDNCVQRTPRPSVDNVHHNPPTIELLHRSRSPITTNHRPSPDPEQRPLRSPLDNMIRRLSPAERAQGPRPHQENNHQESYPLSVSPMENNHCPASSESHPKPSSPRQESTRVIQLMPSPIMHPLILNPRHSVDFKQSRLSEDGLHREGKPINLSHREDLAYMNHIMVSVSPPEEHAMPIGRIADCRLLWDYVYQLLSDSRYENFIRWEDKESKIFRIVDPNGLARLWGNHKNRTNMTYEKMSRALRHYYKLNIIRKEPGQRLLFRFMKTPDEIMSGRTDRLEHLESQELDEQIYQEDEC

Sequence of ETV1 (P50549 whole entry): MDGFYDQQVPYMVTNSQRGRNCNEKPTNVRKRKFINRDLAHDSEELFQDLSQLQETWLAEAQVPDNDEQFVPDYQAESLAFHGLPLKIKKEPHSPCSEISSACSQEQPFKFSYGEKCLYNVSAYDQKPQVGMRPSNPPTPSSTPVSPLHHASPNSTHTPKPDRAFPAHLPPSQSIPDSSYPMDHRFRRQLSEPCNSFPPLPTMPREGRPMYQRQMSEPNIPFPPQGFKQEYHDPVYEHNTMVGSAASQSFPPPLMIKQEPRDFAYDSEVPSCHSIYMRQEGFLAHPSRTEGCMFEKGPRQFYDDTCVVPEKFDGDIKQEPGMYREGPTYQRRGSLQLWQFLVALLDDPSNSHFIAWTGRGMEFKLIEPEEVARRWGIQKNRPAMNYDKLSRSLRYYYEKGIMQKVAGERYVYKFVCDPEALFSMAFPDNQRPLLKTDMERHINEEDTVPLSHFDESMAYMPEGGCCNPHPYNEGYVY
Sequence of ELF1 (P32519 whole entry): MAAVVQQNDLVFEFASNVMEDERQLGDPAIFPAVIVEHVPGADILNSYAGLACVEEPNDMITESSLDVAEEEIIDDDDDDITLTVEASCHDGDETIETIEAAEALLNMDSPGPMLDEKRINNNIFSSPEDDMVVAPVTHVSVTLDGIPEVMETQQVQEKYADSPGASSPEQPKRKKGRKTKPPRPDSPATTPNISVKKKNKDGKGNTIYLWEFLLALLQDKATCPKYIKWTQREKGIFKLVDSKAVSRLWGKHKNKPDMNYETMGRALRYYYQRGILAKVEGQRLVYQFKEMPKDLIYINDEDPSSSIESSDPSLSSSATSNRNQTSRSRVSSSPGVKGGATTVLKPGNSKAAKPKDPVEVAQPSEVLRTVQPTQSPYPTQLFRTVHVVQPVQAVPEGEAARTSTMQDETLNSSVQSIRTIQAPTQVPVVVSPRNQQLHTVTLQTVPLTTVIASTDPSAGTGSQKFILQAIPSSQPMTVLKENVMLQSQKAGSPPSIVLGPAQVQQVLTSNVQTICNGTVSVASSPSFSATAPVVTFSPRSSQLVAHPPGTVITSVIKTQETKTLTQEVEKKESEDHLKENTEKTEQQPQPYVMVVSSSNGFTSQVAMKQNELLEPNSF
Sequence of ELF4 (Q99607 whole entry): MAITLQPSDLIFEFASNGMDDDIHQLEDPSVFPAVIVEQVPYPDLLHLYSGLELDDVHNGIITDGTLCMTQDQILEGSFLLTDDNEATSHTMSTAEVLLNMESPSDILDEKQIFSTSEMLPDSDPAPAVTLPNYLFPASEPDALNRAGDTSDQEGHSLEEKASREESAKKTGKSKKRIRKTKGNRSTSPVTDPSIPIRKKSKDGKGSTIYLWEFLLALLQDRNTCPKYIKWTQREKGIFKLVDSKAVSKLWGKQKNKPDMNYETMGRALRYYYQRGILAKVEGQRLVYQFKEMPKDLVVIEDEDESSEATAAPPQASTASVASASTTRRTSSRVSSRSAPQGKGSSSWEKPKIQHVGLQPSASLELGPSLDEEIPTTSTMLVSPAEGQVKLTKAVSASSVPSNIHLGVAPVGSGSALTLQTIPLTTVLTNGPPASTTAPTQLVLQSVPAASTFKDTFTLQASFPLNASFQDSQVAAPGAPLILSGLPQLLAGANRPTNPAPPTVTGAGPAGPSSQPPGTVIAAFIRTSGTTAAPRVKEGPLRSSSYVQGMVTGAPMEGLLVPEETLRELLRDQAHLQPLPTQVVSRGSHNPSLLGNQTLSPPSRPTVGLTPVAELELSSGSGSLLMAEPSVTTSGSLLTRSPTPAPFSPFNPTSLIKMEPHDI

With CCCCAG, the binding signal was 1 fold enrichment (6-mer frequency, TF over GST control) in the experiment with ELK1; 1.05 fold enrichment (6-mer frequency, TF over GST control) with ERG; 1.04 fold enrichment (6-mer frequency, TF over GST control) with ELF1; 1 fold enrichment (6-mer frequency, TF over GST control) with EHF; 1.14 fold enrichment (6-mer frequency, TF over GST control) in the experiment with SPIC; 1.04 fold enrichment (6-mer frequency, TF over GST control) with ELF4. The binding signal with ELK4 is 1.24 fold enrichment (6-mer frequency, TF over GST control); in the experiment with ELF3, 1.16 fold enrichment (6-mer frequency, TF over GST control); in the experiment with ETV1 it was 1.11 fold enrichment (6-mer frequency, TF over GST control); with ETV3L it was 1.11 fold enrichment (6-mer frequency, TF over GST control); with ETS2 it was 1.04 fold enrichment (6-mer frequency, TF over GST control); in the experiment with ETV3 it was 1.07 fold enrichment (6-mer frequency, TF over GST control). Moreover, in the experiment with ETV6, the binding signal was 1.03 fold enrichment (6-mer frequency, TF over GST control).

The record behind these values is article PMC7862700, “An all-to-all approach to the identification of sequence-specific readers for epigenetic DNA modifications on cytosine”.
